From the supplement of paper PMC5662767
Structures can show the parent of a compound that is named as a salt.

The molecules below were run on Drosophila S2 cl14 SmoIP sensor cells (assay: normalized SmoIP GFP fluorescence (untreated unstimulated = 0%, untreated Hh-stimulated = 100%); higher = more Smo activation sensor fluorescence). Details: stimulation: Hh conditioned medium (+Hh); compound concentration: 2 uM; 24 h.
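Also: flow cytometry read-out as median GFP intensity of gated cells, compounds added 30 min before Hh-conditioned or mock medium, mock-treated cells serving as unstimulated baseline.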

SMILES	normalized SmoIP GFP fluorescence [%]
COc1c(C)c(C(=O)c2ccc(N)c(C(=O)O)c2)n2ccccc12	113
CC(C)[C@H](O)C(=O)N[C@@H](C)C(=O)N[C@@H]1C(=O)N(C)CCc2ccccc21	98.8
NC12CC3CC(CC(C3)C1)C2 [Amantadine-hydrochloride(Symmetrel)]	110
CCC(CC)CC1(C(=O)Nc2ccccc2SC(=O)C(C)C)CCCCC1 [dalcetrapib-jtt-705]	137
CC(=O)NS(=O)(=O)c1ccc(N)cc1 [sulfacetamide-sodium]	103

Same assay, conditions: stimulation: mock conditioned medium (-Hh); compound concentration: 2 uM; 24 h

SMILES	normalized SmoIP GFP fluorescence [%]
CC(C)CCNC(=O)C(CC(C)C)NC(=O)C1OC1C(=O)O (stereo not drawn) [loxistatin-acid-e-64c]	34.9
CCOc1cc(CC(=O)N[C@@H](CC(C)C)c2ccccc2N2CCCCC2)ccc1C(=O)O [Repaglinide]	6.52
COc1ccccc1N1CCN(CC(O)COc2cccc3ccccc23)CC1 (stereo not drawn) [Naftopidil-Dihydrochloride]	-1.88
O=C(c1cc(Cc2n[nH]c(=O)c3ccccc23)ccc1F)N1CCN(C(=O)C2CC2)CC1 [AZD2281(Olaparib)]	1.35
Cc1[nH]c2ccccc2c1CCNCc1ccc(/C=C/C(=O)NO)cc1	81.3
Cc1ccc(-n2nc(C(C)(C)C)cc2NC(=O)Nc2ccc(OCCN3CCOCC3)c3ccccc23)cc1 [BIRB-796-(Doramapimod)]	72.2
Cc1cn([C@H]2C=C[C@@H](CO)O2)c(=O)[nH]c1=O [Stavudine]	-2.1
CN1CCN(CCOc2cc(OC3CCOCC3)c3c(Nc4c(Cl)ccc5c4OCO5)ncnc3c2)CC1	10.4
COc1cc2c(Nc3ccc(NC(=O)c4ccccc4)cc3)ncnc2cc1OCCCN1CCOCC1	6.52
COc1c(C)c(C(=O)c2ccc(N)c(C(=O)O)c2)n2ccccc12	-1.34
CN(C)C(=O)c1ccc(S(=O)(=O)c2ccc(NC(=O)[C@@](C)(O)C(F)(F)F)c(Cl)c2)cc1	-2.1
Cc1nc(N)sc1-c1ccnc(Nc2ccc(N3CCOCC3)cc2)n1	94.3
CC(C)[C@H](O)C(=O)N[C@@H](C)C(=O)N[C@@H]1C(=O)N(C)CCc2ccccc21	13.8
NC(=O)Nc1cc(-c2cccc(F)c2)sc1C(=O)N[C@H]1CCCNC1	45
COc1cc2c(Oc3ccc4[nH]c(C)cc4c3F)ncnc2cc1OCCCN1CCCC1 [Cediranib]	52.4
Clc1ccc(C2(c3ccc(-c4cn[nH]c4)cc3)CCNCC2)cc1	17.1
O=C(/C=C/c1ccc(CN(CCO)CCc2c[nH]c3ccccc23)cc1)NO	79.7
C=C1C(=O)O[C@@H]2/C=C(\C)CC/C=C(\C)CC[C@@H]12 [Costunolide]	27.4
COC(=O)Nc1ccc(-c2nc(N3CCOCC3)c3cnn(C4CCN(C(=O)OC)CC4)c3n2)cc1	-12.5

SMILES	normalized SmoIP GFP fluorescence [%]
Oc1nc(-c2ccc(C(F)(F)F)cc2)nc2c1CSCC2	5.66
CCOC(=O)[C@H](CCc1ccccc1)N[C@H]1CCc2ccccc2N(CC(=O)O)C1=O [Benazepril-hydrochloride]	1.35
COc1ccc(S(=O)(=O)N(C(C)=O)c2ccccc2/C=C/c2cc[n+]([O-])cc2)cc1	1.03
N#CC(=C(/N)Sc1ccccc1N)/C(C#N)=C(/N)Sc1ccccc1N	23.1
COc1cc2/c(=N/c3ccc(Br)cc3F)nc[nH]c2cc1OCC1CCN(C)CC1 [Vandetanib]	60.9
CCc1cc(Nc2nccc(-c3c(-c4ccc(OC)c(C(=O)Nc5c(F)cccc5F)c4)nc4ccccn34)n2)c(OC)cc1N1CCC(N2CCN(S(C)(=O)=O)CC2)CC1	25.3
O=C(NOC[C@H](O)CO)c1ccc(F)c(F)c1Nc1ccc(I)cc1F	77.1
COCCCC/C(=N\OCCN)c1ccc(C(F)(F)F)cc1 [Fluvoxamine-maleate]	11
NC(=S)N/N=C/c1ncccc1N [triapine]	-3.71
C[C@H](NCc1ccc(OCc2cccc(F)c2)cc1)C(N)=O [Safinamide-mesilate]	4.04
CCOC(=O)[C@H]1O[C@@H]1C(=O)N[C@@H](CC(C)C)C(=O)NCCC(C)C [Aloxistatin]	3.51
C[C@]12C=CC(=O)N[C@@H]1CC[C@@H]1[C@@H]2CC[C@]2(C)[C@@H](C(=O)Nc3cc(C(F)(F)F)ccc3C(F)(F)F)CC[C@@H]12 [Dutasteride]	4.26
OC(CCN1CCCCC1)(c1ccccc1)C1CC2C=CC1C2 (stereo not drawn) [Biperiden-hydrochloride]	2.64
O=c1c(-c2ccc(O)cc2)coc2cc(O)cc(O)c12 [Genistein]	-0.804
NC12CC3CC(CC(C3)C1)C2 [Amantadine-hydrochloride(Symmetrel)]	-4.08
CCC(CC)CC1(C(=O)Nc2ccccc2SC(=O)C(C)C)CCCCC1 [dalcetrapib-jtt-705]	-10.6
CC(=O)NS(=O)(=O)c1ccc(N)cc1 [sulfacetamide-sodium]	-5.72
C=CC(=O)Nc1cccc(Sc2nc(Nc3ccc(N4CCN(C)CC4)cc3)ncc2Cl)c1	36.2
Nc1ccc(C(=O)Nc2cccc(-c3nc(N4CCOCC4)c4oc5ncccc5c4n3)c2)cn1	5.45
